Screening data from PubChem BioAssay.
MITF primary: blocks human microphthalmia-associated transcription factor | 650,000 tested, 0.91% active | AlphaScreen MITF homodimerization, bead proximity signal | inhibition, % at 2.6 µM | O75030; in the data active = inhibition above about 50%;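 also: 0% = vehicle wells with protein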
TEAD-YAP inh: TEAD-YAP interaction inhibition; 640,000 tested, 1.4% active; AID 1259422; HEK-TIYL cells, TEAD-Gal4/YAP UAS-luciferase luminescence; inhibition, % at 9.12 µM; in the data active = inhibition above about 32%;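 also: 0% = median of test compound wells and 100% = reference inhibitor wells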
GPR151 ag: activators of human GPR151; Q8TDV0; 650,000 tested, 1% active; AID 1508602; PathHunter beta-arrestin GPR151 cells, luminescence; activation, % at 11.2 µM; in the data active = activation above about 4.9%;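 also: 0% = median of compound wells and 100% = cells with positive control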
Target sequence (Q8TDV0 whole entry, looked up): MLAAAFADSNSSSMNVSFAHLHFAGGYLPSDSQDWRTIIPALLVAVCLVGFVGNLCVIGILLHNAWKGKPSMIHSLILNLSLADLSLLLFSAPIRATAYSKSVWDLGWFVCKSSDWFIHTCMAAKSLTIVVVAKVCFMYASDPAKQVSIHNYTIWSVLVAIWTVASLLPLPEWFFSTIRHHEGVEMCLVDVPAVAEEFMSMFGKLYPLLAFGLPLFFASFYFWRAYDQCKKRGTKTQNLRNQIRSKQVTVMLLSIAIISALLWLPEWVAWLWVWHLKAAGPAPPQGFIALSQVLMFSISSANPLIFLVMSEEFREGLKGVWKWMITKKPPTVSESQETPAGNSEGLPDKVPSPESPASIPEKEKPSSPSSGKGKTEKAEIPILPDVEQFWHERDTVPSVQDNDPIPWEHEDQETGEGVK
FBW7 activator: activators of human E3 ligase FBW7 | AlphaScreen FBW7–phospho-cyclin E peptide binding, activator screen | 650,000 tested, 0.13% active | Q969H0 | AID 1259310 | normalized activity (activation), % at 26.1 µM; in the data active = normalized activity above about 1.9%;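 also: purified mutant Fbw7 with reduced substrate affinity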
GPR151 conf act: human GPR151 activation, confirmation screen. shares compounds with GPR151 ag. GPR151 PathHunter beta-arrestin cells, luminescence, 90 min; % of EA-reagent control over plate median. activation, % at 11.2 µM. 6,700 tested, under 10 active;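 active = mean percent activation across replicates above the confirmation screen cutoff of 4.91%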
GPR119 counter: activates human GPR119 in a GPR151 counter-screen; GPR119 PathHunter beta-arrestin cells, luminescence, 90 min; 0 = compound-well median, 100 = enzyme-acceptor control; shares compounds with GPR151 ag; activation, % at 11.2 µM; 6,700 tested, 0.3% active;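 active = mean percent activation in the counterscreen above 29.09%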;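 also: counterscreen on off-target GPR119 to flag nonselective hits from the GPR151 activator screen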
The depositor's hits bear a star. Compounds with a hit are over-represented: about 3.5% of the library has one in this group of screens.

Screening Cc1nn(CC(=O)OCC(=O)NC(=O)c2ccc(OC(F)F)cc2)c(C)c1[N+](=O)[O-] returned MITF primary -11.3, TEAD-YAP inh 0.3, GPR151 ag 6.6*, FBW7 activator 0.0, GPR151 conf act 0.8 and GPR119 counter 4.9.
`Cn1c(=NC(=O)CS(=O)(=O)c2ccccc2)sc2ccccc21` gave MITF primary 12.2, TEAD-YAP inh -25.1, GPR151 ag 5.0*, FBW7 activator 0.0, GPR151 conf act -0.7 and GPR119 counter -3.0.
CCN(C(=O)NCc1noc2ccccc12)c1ccccc1 was read as MITF primary -5.3, TEAD-YAP inh -8.9, GPR151 ag 5.6*, FBW7 activator -0.1, GPR151 conf act 0.4 and GPR119 counter 1.8.
For Cc1cnc(Nc2ccc(N3CCOCC3)cc2)nc1NCCN1CCOCC1 the results were MITF primary 1.2, TEAD-YAP inh -0.3, GPR151 ag 0.7 and FBW7 activator -0.1.
Screening O=[N+]([O-])c1ccc(-c2cn3cc(Cl)ccc3n2)cc1 returned MITF primary 3.2, TEAD-YAP inh -76.6, GPR151 ag 0.7 and FBW7 activator -0.1.
CC1CCCC(NS(=O)(=O)c2ccc3c(c2)OCC(=O)N3)C1C (centres undefined) was read as MITF primary 2.5, TEAD-YAP inh -0.2, GPR151 ag 1.0 and FBW7 activator -0.1.
Fc1ccc2nc(N3CCN(c4nc5ccccc5s4)CC3)sc2c1 was read as MITF primary 10.0, TEAD-YAP inh 2.4, GPR151 ag 14.7*, FBW7 activator 0.1, GPR151 conf act -0.5 and GPR119 counter -7.0.
`COc1ccc(Cc2nnc(Nc3ccccc3C)[nH]c2=O)cc1` gave MITF primary 12.2, TEAD-YAP inh 6.7, GPR151 ag -1.3 and FBW7 activator 0.0.
`C#CCOC(=O)CCCNc1ccc([N+](=O)[O-])cc1[N+](=O)[O-]` gave MITF primary 14.7, TEAD-YAP inh 0.8, GPR151 ag 5.6*, FBW7 activator 0.1, GPR151 conf act -0.7 and GPR119 counter 7.1.
`CCN1CCCC(NC(=O)c2scc3c2CCCC3)C1` (centres undefined) gave MITF primary 2.1, TEAD-YAP inh -2.3, GPR151 ag -0.7 and FBW7 activator -0.1.
For CC(=O)Nc1ccc(NC(=O)COc2ccc(Cl)cc2Br)cc1 the results were MITF primary 7.2, TEAD-YAP inh -21.6, GPR151 ag 5.1*, FBW7 activator 0.0, GPR151 conf act 0.2 and GPR119 counter 15.3.
For O=C(COc1cccc(Cl)c1Cl)c1ccc[nH]1 the results were MITF primary 0.1, TEAD-YAP inh -9.4, GPR151 ag 9.9*, FBW7 activator -0.2, GPR151 conf act 0.1 and GPR119 counter -12.4.
Screening CC(=O)N1CCc2cc(S(=O)(=O)NCCC(=O)NCCc3ccc(Cl)cc3)ccc21 returned MITF primary -7.5, TEAD-YAP inh 27.6, GPR151 ag 6.5*, FBW7 activator -0.2, GPR151 conf act 0.0 and GPR119 counter 0.3.
O=C(NCC1CCCN(C(=O)C2CCC2)C1)c1ccc(F)cc1 (centres undefined) was read as MITF primary 6.2, TEAD-YAP inh -4.0, GPR151 ag -1.4 and FBW7 activator 0.4.
`Cc1noc(C)c1CSCC(=O)OC/C(O)=C(\C#N)c1nc2ccccc2[nH]1` gave MITF primary -9.2, TEAD-YAP inh 13.7, GPR151 ag 2.0 and FBW7 activator 0.1.
`O=C(COc1ccccc1[N+](=O)[O-])Nc1cccc(Cl)c1N1CCOCC1` gave MITF primary -1.5, TEAD-YAP inh 13.4, GPR151 ag 5.0*, FBW7 activator 0.1, GPR151 conf act -0.6 and GPR119 counter -2.7.
`Cc1ccc(-c2cc(C(=O)N/N=C/c3cccc(Br)c3)n[nH]2)o1` gave MITF primary 7.9, TEAD-YAP inh 11.3, GPR151 ag 7.5*, FBW7 activator -0.2, GPR151 conf act 1.0 and GPR119 counter -5.5.
Screening C/C(=N\NC(=O)Cn1nnc(-c2ccccc2)n1)c1nonc1C returned MITF primary 13.5, TEAD-YAP inh 1.4, GPR151 ag 16.5*, FBW7 activator 0.3, GPR151 conf act -0.6 and GPR119 counter -13.6.
Screening O=C(Cc1ccc(Cl)cc1Cl)N1CCN(c2ccc(O)cc2)CC1 returned MITF primary 4.3, TEAD-YAP inh -7.5, GPR151 ag 5.2*, FBW7 activator 0.5, GPR151 conf act 0.1 and GPR119 counter -2.5.
